Shown are actives, neighbours in structure and some others; about 7.9% of the full set was active somewhere.
MCF10A rerep: induces DNA re-replication in MCF 10a normal breast cells; MCF 10A DNA re-replication, Hoechst nuclear intensity, 48 h; Potency, µM (series often up to 46.1 µM), for inactives: at the highest dose activity, positive = re-replication, usual class: activators; 2.9% of 350,000 active; AID 624296; note: % of control where 0% means no effect; nearly all actives have a fitted effect of over 50% in size
SW480 rerep: inducers of DNA re-replication in SW480 colon cancer cells | SW480 DNA re-replication, Hoechst DNA content imaging, 48 h | Potency, µM (top dose mostly 46.1 µM), inactives show top-dose re-replication activation, most hits filed as activators | 1.8% of 340,000 active | AID 624297; note: % of control where 0% means no effect; nearly all actives have a fitted effect of over 55% in size
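Compounds, transferred as 23 nL by pin tool, were incubated with cells for 48 hr; DNA content per nucleus was then quantified by Hoechst staining and fluorescence plate imaging.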
HT1080 IDH1KD tx: toxicity to HT-1080 IDH1 knockdown cells (counter line); HT-1080 IDH1 knockdown viability, ATP luminescence, 48 h; Potency, µM (highest dose often 46.1 µM), inactives show at the top dose activity, negative = toxicity, hits mostly cytotoxic; 2% of 360,000 active; AID 686971;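 note: 0% = DMSO wells and -100% = cell-free medium wells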
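% activity derives from luminescence (CellTiter-Glo), normalised to DMSO and no-cell wells. HT-1080-IDH1KD cells, 750/well, had 48 h compound exposure at 37 °C.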
HT1080-NT tox: kills 2HG-producing HT-1080-NT fibrosarcoma cells | HT-1080-NT fibrosarcoma viability, CellTiter-Glo ATP luminescence, 48 h | Potency, µM (series often up to 46.1 µM), without a hit: at the highest dose activity, negative = less viability, usual class: cytotoxic | 1.6% of 360,000 active;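 note: NT is the 2HG producing partner of a matched IDH1 knockdown line; 0% = DMSO-treated cells and -100% = media-only wells without cells; nearly all actives have a fitted effect of over 55% in size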
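Read-out is CellTiter-Glo luminescence after 10 minutes at room temperature, following 48 hours' compound treatment of HT-1080-NT cells (750 cells/well, RPMI, 5% FBS, 37 degrees C).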
KB-3-1 tox: kills parental KB-3-1 adenocarcinoma cells; KB-3-1 viability, CellTiter-Glo ATP luminescence, 72 h; 1.4% of 400,000 active; Potency, µM (doses to about 46.1 µM), actives largely listed as cytotoxic; note: % is set by controls: 0 for no effect and ±100 for the full control effect; nearly all actives have a fitted effect of over 60% in size
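Cytotoxicity in the drug-sensitive parental line KB-3-1 was scored as loss of CellTiter-Glo luminescence following 72 h incubation with compound. Values come from curve fitting of normalized concentration-response data.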
KB-V1 cytotox: kills drug-selected multidrug resistant KB-V1 cells; KB-V1 MDR cells viability, CellTiter-Glo, 72 h; Potency, µM (doses to about 46.1 µM), actives largely listed as cytotoxic; 3.4% of 400,000 active; note: % is set by controls: 0 for no effect and ±100 for the full control effect; nearly all actives have a fitted effect of over 60% in size
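Drug-selected KB-V1 cells, grown in DMEM lacking phenol red with 10% FBS, receive compound titrations; after three days at 37 degrees C, surviving cell ATP is quantified by CellTiter-Glo luminescence and responses normalized and curve-fitted.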
* = called active by the depositor; i = inactive; ? = inconclusive; / = no result shown; ! = not confirmed by another sample; [ ] = remark or other dose. Calls come from the whole dose curve; as a rule, active = well fitted curve in the direction sought with a large enough effect; inconclusive = small, poorly fitted or top-dose-only effect, or another doubt; inactive = no such curve, though single readings can be large; an effect the other way counts as inactive or inconclusive. Potency is the fitted concentration of half-maximal effect.

SMILES	MCF10A rerep	SW480 rerep	HT1080 IDH1KD tx	HT1080-NT tox	KB-3-1 tox	KB-V1 cytotox
O=c1c2ccccc2nc(-c2ccccc2)n1Cc1ccco1	16%	-13%	18%	8%	i	12µM*
COc1cc(OC)cc(C(=O)NCCNc2nc3cc(C)cc(C)c3cc2C#N)c1	16µM*	?	-18%	-17%	i	i
COc1cc2c(cc1OC)C1Cc3ccc(OC)c(OC)c3CN1CC2 (stereo not given)	1%	-3%	3%	-3%	i	i
O=C(/C=C/c1ccccc1)Nc1ccc(Br)cn1	2.1µM*	5.8µM*	5.2µM*	6.5µM*	5.2µM*	i
Nc1c(C(=O)NCc2ccco2)nnn1CC(=O)Nc1ccccc1	?	-4%	-2%	0%	i	i
CC(C)Cn1c(CN(C)Cc2ccccc2)nc2c1c(=O)n(C)c(=O)n2C	13%	0%	-5%	-1%	i	i
Clc1ccc(SCc2cc(N3CCOCC3)nc(-c3ccccn3)n2)cc1	?	8.2µM*	-17%	-6%	?	?
Cc1ccc(C)c(N2CCN(Cc3nnnn3C3CCCCC3)CC2)c1	?	14%	-3%	-3%	i	23µM*
O=C(CS)Nc1ccc2ccccc2c1	0%	?	21µM*	21µM*	i	i
O=C(COc1ccccc1F)OCC(=O)c1ccc([N+](=O)[O-])cc1	9%	-1%	0%	0%	i	i
C/C(=N\NC(=O)c1nnn(-c2nonc2N)c1CN1CCCCC1)c1ccccc1O	13%	15µM*	?	?	?	i
CCOc1ccc(S(=O)(=O)N2CCCCC2)c2ccccc12	?	-15%	21µM*	-11%	i	i
Cc1ccc(C(=O)NCCc2cccc(Cl)c2)cc1[N+](=O)[O-]	18%	1%	8%	-6%	i	16µM*
COc1cc(CN2CCN(Cc3c[nH]c4ccccc34)CC2CCO)cc(OC)c1 (stereo not given)	0%	1%	-17%	-15%	i	i
O=C(CN1CCC(C(=O)c2ccc(F)cc2)CC1)Nc1ccccc1	2%	1%	?	?	i	4.6µM*
Cc1ccc(-c2nn(-c3cc(N4CCNCC4)ccc3[N+](=O)[O-])c(=O)c3ccccc23)cc1	-7%	-1%	?	15µM*	?	?
CCn1c(SC/C=C/c2ccccc2)nnc1-c1cccs1	?	-4%	0%	-1%	i	13µM*
COC(=O)/C(=C/c1cccnc1)NC(=O)c1ccccc1	-10%	-7%	3%	-3%	i	i
O=C(NNC(=S)Nc1cccc(C(F)(F)F)c1)c1ccc(Cl)cc1Cl	13µM*	?	?	?	?	18µM*
CCOc1ccc2nc(NC(=O)c3cnccn3)sc2c1	-5%	1%	8%	15%	i	i
Cc1ccc(S(=O)(=O)NC(C)C(=O)NC2CC2)cc1 (stereo not given)	-24%	-6%	1%	1%	i	i
Cc1ccc(-c2nnc(-c3ccccc3Br)o2)cc1	6%	-3%	0%	2%	?	i
COc1cc(NC(=O)Cn2cnc3c2c(=O)n(C)c(=O)n3C)c(OC)cc1Cl	/	/	/	/	i	i
c1ccc(Oc2ccc(-c3ccnc4nc(N5CCOCC5)nn34)cc2)cc1	18µM*	16µM*	?	-13%	i	?
O=C(c1cc(-c2cccc(O)c2)on1)N1CCN(C(c2ccccc2)c2ccccc2)CC1	6.5µM*	18%	?	?	18µM*	?
SMILES	MCF10A rerep	SW480 rerep	HT1080 IDH1KD tx	HT1080-NT tox	KB-3-1 tox	KB-V1 cytotox
NS(=O)(=O)c1ccc(-c2ccc(C=NC3CCS(=O)(=O)C3)o2)cc1 (stereo not given)	9%	0%	-18%	14%	i	i
Cc1ccc(NC(=O)CCn2cccc2)cc1C	9%	-2%	0%	7%	i	i
Cc1occc1-c1nnc(-c2cc([N+](=O)[O-])cc([N+](=O)[O-])c2)o1	0%	13µM*	0%	-8%	i	i
CC(C)CNc1ncnc2nc[nH]c12	/	/	/	/	i	i
CC(C)C1C(=O)N(Cc2cn(CCC3OCCCO3)nn2)CCS(=O)(=O)N1Cc1ccc(-c2ccc(Cl)cc2)cc1 (stereo not given)	/	/	8%	6%	i	i
Cc1c(N=C2N=C(NC(=O)c3cccs3)c3ccccc32)c(=O)n(-c2ccccc2)n1C	0%	-9%	-10%	-15%	i	i
Cc1ccc(-c2cc(C(=O)N3CCN(c4ncccn4)CC3)c3ccccc3n2)cc1	?	7%	?	?	i	?
Cc1cc(C(=O)NC(C)Cc2ccccc2)cc(C)c1[N+](=O)[O-] (stereo not given)	9%	4%	6%	0%	i	?
O=C(CSc1nc(-c2cccs2)cc(C(F)(F)F)n1)Nc1cc(OCC(F)(F)C(F)F)cc([N+](=O)[O-])c1	?	?	?	?	?	16µM*
Cc1ccc(-c2c(C)n3c4c(=O)n(C)c(=O)n(C)c4nc3n2-c2cccc(O)c2)cc1	/	/	/	/	?	18µM*
Cn1nc([N+](=O)[O-])nc1S(C)(=O)=O	5.8µM*	9.2µM*	16µM*	16µM*	?	?
COc1ccc(/C=C2/CCCC(CN(C)C)C2=O)cc1 (stereo not given)	2.9µM*	9.2µM*	8.2µM*	6%	?	?
COc1ccc(C)cc1NC(=O)c1ccc(CN2CCc3ccccc3C2)cc1	?	4%	-1%	3%	i	i
CCCCOc1ccccc1C1C(C(=O)OC)=C(C)N(C)C(C)=C1C(=O)OC	17%	8%	-3%	6%	i	9.2µM*
CC12CC(c3ccccc3O1)N(C(=O)c1ccco1)C(=S)N2c1ccccc1 (stereo not given)	23µM*	18%	-29%	2%	i	i
